Source: PubChem (National Center for Advancing Translational Sciences (NCATS))
The sample as a whole holds a higher share of hits than the screen did.
Giardia FBPA inh = inhibitors of Giardia lamblia fructose-1,6-bisphosphate aldolase. Potency, µM (doses to about 59.6 µM), for inactives: top-dose activity, negative = inhibition, usual class: inhibitors. purified Giardia FBPA. 290,000 compounds, 0.71% hits. AID 2451; also: potency is read from the fitted curve at half-maximal effect; % is scaled to controls: 0 for no effect and ±100 for the full control effect; nearly all actives have a fitted effect of over 55% in size
Target sequence (A8B2U2 whole entry, looked up): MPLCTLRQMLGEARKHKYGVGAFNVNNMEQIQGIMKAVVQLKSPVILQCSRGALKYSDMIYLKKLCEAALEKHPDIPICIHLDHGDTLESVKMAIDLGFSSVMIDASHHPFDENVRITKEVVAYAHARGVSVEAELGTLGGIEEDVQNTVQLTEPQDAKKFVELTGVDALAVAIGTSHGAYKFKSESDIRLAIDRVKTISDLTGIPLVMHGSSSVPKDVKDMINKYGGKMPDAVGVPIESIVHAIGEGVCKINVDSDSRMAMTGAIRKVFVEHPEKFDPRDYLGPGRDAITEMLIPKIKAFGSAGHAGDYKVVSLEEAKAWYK
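Giardia FBPA (40 nM reagent) was preincubated 10 min at RT with compound (up to 57.5 uM final), then substrate plus GAPDH/TPI/NAD/arsenate coupling system with diaphorase/resazurin was added; resorufin fluorescence (525/598 nm) was read after 20 min.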
LmPK inhibitor = inhibitors of Leishmania mexicana pyruvate kinase. purified LmPK, Kinase-Glo ATP luminescence, 1 h. Potency, µM (highest dose often 57.5 µM), inactives show at the top dose activity change, negative = inhibition, hits mostly inhibitors. 290,000 compounds, 0.37% hits. AID 1721; also: potency is read from the fitted curve at half-maximal effect; % is scaled to controls: 0 for no effect and ±100 for the full control effect
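Screened at intermediate enzyme activity to detect both inhibitors and activators: LmPK at 0.1 nM, with a 0.5 nM enzyme column as activation reference. PEP 0.5 mM, ADP 0.1 mM; ATP detected by luminescence after 1 h.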
Tb PYK inh = T. brucei pyruvate kinase inhibition; Q57TT1; TbPYK enzyme, Kinase-Glo Plus ATP luminescence, 45 min; Potency, µM (titrated, usually from 76.8 µM), for inactives: at the highest dose activity, negative = inhibition, most hits filed as inhibitors; 410,000 compounds, 0.12% hits; AID 624173; also: potency is read from the fitted curve at half-maximal effect; % is scaled to controls: 0 for no effect and ±100 for the full control effect; nearly all actives have a fitted effect of over 50% in size
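Luminescence from Kinase-Glo Plus, added after a 45-minute room-temperature reaction, served as the end-point read-out. The enzyme and substrate were preincubated with compound before ADP (130 uM final) initiated turnover. Concentration-effect curves came from normalized qHTS data.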
RE007 growth inh = less growth of the S. pombe RE007 Vpr strain; S. pombe RE007 Vpr strain, BacTiter-Glo ATP luminescence, 24 h; Potency, µM (series often up to 92.2 µM), inactives show at the top dose activity change, negative = less growth, most hits filed as inhibitors; 360,000 compounds, 0.21% hits; AID 651644; active = well fitted falling curve with a large enough effect; inconclusive = small, poorly fitted or top-dose-only effect; inactive = no such curve, though single readings can be large or run the other way; also: potency is read from the fitted curve at half-maximal effect; % is scaled to controls: 0 for no effect and ±100 for the full control effect; nearly all actives have a fitted effect of over 50% in size
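Fission yeast strain RE007, carrying one chromosomally integrated HIV-1 vpr copy, was seeded at OD 0.01 in PMG+AL medium with 23 nL pinned compound. After 24 h at 30 °C and 99% humidity, viability was read by BacTiter-Glo luminescence.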
CHX counter = affects cycloheximide protein synthesis inhibition readout, counter-screen; cell reporter, cycloheximide protein synthesis inhibition counterscreen; max response, %; 300,000 compounds, 12% hits; in the data active = max response mostly above about 13%, no sharp cut-off; inactive = mostly below about 14%; also: read at 38.3 µM for the half of the compounds with a filed dose; 0% is about no effect
Shiga inhibitor = blocks Shiga toxin action in Vero cells; Vero cells, Shiga toxin protein synthesis inhibition reporter; inhibition, % at 38.7 µM; 290,000 compounds, 9.2% hits; AID 2315; in the data active = inhibition mostly above about 28%, no sharp cut-off; inactive = mostly below about 43%; also: 0% is about no effect
Starred values were filed as active, the others as inactive. Unless noted, calls follow the shape of the dose curve; as a rule, active = well fitted curve in the direction sought with a large enough effect; inconclusive = small, poorly fitted or top-dose-only effect, or another doubt; inactive = no such curve, though single readings can be large; an effect the other way counts as inactive or inconclusive.

`C=CCNC(=O)Nc1ccc(OCC)cc1` gave Giardia FBPA inh 0.0%, LmPK inhibitor -4.2%, Tb PYK inh -6.8%, RE007 growth inh 0.5%, CHX counter 12.0* and Shiga inhibitor 10.1.
Cc1ccc[n+](CC(=O)c2ccc(-c3ccccc3)cc2)c1 was read as Giardia FBPA inh 1.7%, LmPK inhibitor -4.9%, Tb PYK inh -14.0%, RE007 growth inh -12.1%, CHX counter -1.5 and Shiga inhibitor -8.6.
For COc1cccc(N2C(=NC(=O)C3CCCO3)SC3CS(=O)(=O)CC32)c1 (configuration not stated) the results were LmPK inhibitor 7.8%, Tb PYK inh -4.3%, RE007 growth inh -2.7%, CHX counter -1.6 and Shiga inhibitor -7.3.
COCC1CCN(C(=O)CCc2nnc(C3(c4ccc(Cl)cc4)CCC3)o2)CC1 was read as Giardia FBPA inh 6.0%, LmPK inhibitor 3.9%, Tb PYK inh 1.7%, RE007 growth inh -5.7%, CHX counter 14.5* and Shiga inhibitor 33.5.
`Oc1ccc(Nc2nc(Cl)nc(NCc3ccco3)n2)cc1` gave Giardia FBPA inh 4.1%, LmPK inhibitor -2.4%, Tb PYK inh 0.0%, RE007 growth inh 6.2%, CHX counter 34.4* and Shiga inhibitor 38.0.
Cc1nnc(N/N=C/c2ccc([N+](=O)[O-])cc2)n1N was read as Giardia FBPA inh 15.8µM*, LmPK inhibitor 17.9%, Tb PYK inh 3.0%, RE007 growth inh 16.3%, CHX counter 5.6 and Shiga inhibitor -2.5.
Cc1ccc(OCCOc2ccc(Cl)cc2Cl)c([N+](=O)[O-])n1 was read as Giardia FBPA inh 2.3%, LmPK inhibitor 3.5%, Tb PYK inh -4.0%, RE007 growth inh -0.3%, CHX counter 52.0* and Shiga inhibitor 106.0*.
Screening CNc1nc2c(C)cccn2c(=O)c1C=NCc1ccccc1 returned Giardia FBPA inh -1.1%, LmPK inhibitor 3.9%, Tb PYK inh -10.6%, RE007 growth inh 17.9%, CHX counter -2.5 and Shiga inhibitor -14.2.
C[C@H]1O[C@H](C2CCCC2)CC2=C1C(=O)OC(C)(C)O2 was read as Tb PYK inh 3.3% and RE007 growth inh -12.2%.
Screening COCCNC(=O)CSc1nnc2[nH]c(=O)cc(C)n12 returned Tb PYK inh -9.2%.
CCc1ccc(C(=O)NNC(=O)c2cccc(N3C(=O)CCC3=O)c2)cc1 was read as Tb PYK inh 2.1% and RE007 growth inh -1.5%.
CC(C)(C)NC(=O)COc1ccc(CNCCc2ccccc2)cc1 was read as Giardia FBPA inh -2.9%, LmPK inhibitor 1.4%, Tb PYK inh 3.8%, RE007 growth inh -20.6%, CHX counter -3.4 and Shiga inhibitor -7.9.
C#Cc1ccc([C@@H]2C=C(C(=O)N3CCN(Cc4ccc5c(c4)OCO5)CC3)O[C@H](OCCCCO)C2)cc1 was read as Giardia FBPA inh 3.0%, LmPK inhibitor 5.8%, Tb PYK inh -19.8%, RE007 growth inh -16.1%, CHX counter 1.7 and Shiga inhibitor -6.6.
S=c1[nH]c2ccccc2o1 was read as Giardia FBPA inh -17.6%, LmPK inhibitor 1.6%, Tb PYK inh -12.8%, RE007 growth inh -0.8%, CHX counter 13.4* and Shiga inhibitor 83.4*.
`O=C(/C=C\c1ccccc1)Oc1cccc2cccnc12` gave Giardia FBPA inh inconclusive, LmPK inhibitor -2.3%, Tb PYK inh 6.2%, RE007 growth inh inconclusive, CHX counter 21.3* and Shiga inhibitor 26.3.
`CCOC(=O)Nc1ccc(Oc2ccccc2)cc1` gave Giardia FBPA inh -6.2%, LmPK inhibitor -0.4%, Tb PYK inh -4.3%, RE007 growth inh 11.9%, CHX counter 36.2* and Shiga inhibitor 120.9*.
